{"source": "paper PMC5540273", "about": "(PLoS ONE, 2017);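 further: KINOMEscan kinase panel screen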", "settings_in_all_cases": "concentration: 1 μM, replicates: in singlicate; n = 1", "key": {"TESK1": {"system": "TESK1"}, "TGFBR1": {"system": "TGFBR1"}, "TGFBR2": {"system": "TGFBR2"}, "TIE1": {"system": "TIE1"}, "TIE2": {"system": "T1, TIE2", "T1 construct": "gene TEK"}, "TLK1": {"system": "TLK1"}, "TLK2": {"system": "TLK2"}, "TNIK": {"system": "TNIK"}, "TNK1": {"system": "TNK1"}, "TNK2": {"system": "TNK2"}}, "data": [{"smiles": "O=C(NC1CCN(c2ccnc(Nc3ccc(F)cc3)n2)C1)c1cc2ccccc2s1", "note": "(stereo not shown) [GSK1379716]", "values": [{"measurement": "%Inh", "setting": "TESK1", "value": 31, "unit": "%"}, {"measurement": "%Inh", "setting": "TGFBR1", "value": 39, "unit": "%"}, {"measurement": "%Inh", "setting": "TGFBR2", "value": 0, "unit": "%"}, {"measurement": "%Inh", "setting": "TIE1", "value": 24, "unit": "%"}, {"measurement": "%Inh", "setting": "TIE2", "value": 0, "unit": "%"}, {"measurement": "%Inh", "setting": "TLK1", "value": 7, "unit": "%"}, {"measurement": "%Inh", "setting": "TLK2", "value": 0, "unit": "%"}, {"measurement": "%Inh", "setting": "TNIK", "value": 1, "unit": "%"}, {"measurement": "%Inh", "setting": "TNK1", "value": 0, "unit": "%"}, {"measurement": "%Inh", "setting": "TNK2", "value": 21, "unit": "%"}]}, {"smiles": "COc1cc(Nc2nccc(-c3c(-c4cccc(NC(=O)c5c(F)cccc5F)c4)nn4ccccc34)n2)cc(OC)c1OC", "note": "[GSK323521]", "values": [{"measurement": "%Inh", "setting": "TESK1", "value": 36, "unit": "%"}, {"measurement": "%Inh", "setting": "TGFBR1", "value": 0, "unit": "%"}, {"measurement": "%Inh", "setting": "TGFBR2", "value": 17, "unit": "%"}, {"measurement": "%Inh", "setting": "TIE1", "value": 67, "unit": "%"}, {"measurement": "%Inh", "setting": "TIE2", "value": 46, "unit": "%"}, {"measurement": "%Inh", "setting": "TLK1", "value": 6, "unit": "%"}, {"measurement": "%Inh", "setting": "TLK2", "value": 0, "unit": "%"}, {"measurement": "%Inh", "setting": "TNIK", "value": 0, "unit": "%"}, {"measurement": "%Inh", "setting": "TNK1", "value": 0, "unit": "%"}, {"measurement": "%Inh", "setting": "TNK2", "value": 1, "unit": "%"}]}, {"smiles": "CCCCc1nn2ncccc2c1-c1ccnc(Nc2ccc(N3CCN(C)CC3)cc2)n1", "note": "[GW684941]", "values": [{"measurement": "%Inh", "setting": "TESK1", "value": 39, "unit": "%"}, {"measurement": "%Inh", "setting": "TGFBR1", "value": 80, "unit": "%"}, {"measurement": "%Inh", "setting": "TGFBR2", "value": 91, "unit": "%"}, {"measurement": "%Inh", "setting": "TIE1", "value": 93.6, "unit": "%"}, {"measurement": "%Inh", "setting": "TIE2", "value": 80, "unit": "%"}, {"measurement": "%Inh", "setting": "TLK1", "value": 0, "unit": "%"}, {"measurement": "%Inh", "setting": "TLK2", "value": 0, "unit": "%"}, {"measurement": "%Inh", "setting": "TNIK", "value": 25, "unit": "%"}, {"measurement": "%Inh", "setting": "TNK1", "value": 86, "unit": "%"}, {"measurement": "%Inh", "setting": "TNK2", "value": 62, "unit": "%"}]}, {"smiles": "Cl.Cl.NCC(NC(=O)c1cc(-c2ccccc2)c(-c2ccnc3[nH]ccc23)s1)c1ccccc1", "note": "(stereo not shown) [GSK1321561]", "values": [{"measurement": "%Inh", "setting": "TESK1", "value": 16, "unit": "%"}, {"measurement": "%Inh", "setting": "TGFBR1", "value": 0, "unit": "%"}, {"measurement": "%Inh", "setting": "TGFBR2", "value": 0, "unit": "%"}, {"measurement": "%Inh", "setting": "TIE1", "value": 13, "unit": "%"}, {"measurement": "%Inh", "setting": "TIE2", "value": 0, "unit": "%"}, {"measurement": "%Inh", "setting": "TLK1", "value": 54, "unit": "%"}, {"measurement": "%Inh", "setting": "TLK2", "value": 0, "unit": "%"}, {"measurement": "%Inh", "setting": "TNIK", "value": 86, "unit": "%"}, {"measurement": "%Inh", "setting": "TNK1", "value": 0, "unit": "%"}, {"measurement": "%Inh", "setting": "TNK2", "value": 7, "unit": "%"}]}, {"smiles": "COc1cc(Nc2nccc(N3CCC(NC(=O)Nc4cccc(C(C)=O)c4)C3)n2)cc(OC)c1OC", "note": "(stereo not shown) [GSK1379753]", "values": [{"measurement": "%Inh", "setting": "TESK1", "value": 1, "unit": "%"}, {"measurement": "%Inh", "setting": "TGFBR1", "value": 0, "unit": "%"}, {"measurement": "%Inh", "setting": "TGFBR2", "value": 0, "unit": "%"}, {"measurement": "%Inh", "setting": "TIE1", "value": 27, "unit": "%"}, {"measurement": "%Inh", "setting": "TIE2", "value": 1, "unit": "%"}, {"measurement": "%Inh", "setting": "TLK1", "value": 0, "unit": "%"}, {"measurement": "%Inh", "setting": "TLK2", "value": 0, "unit": "%"}, {"measurement": "%Inh", "setting": "TNIK", "value": 0, "unit": "%"}, {"measurement": "%Inh", "setting": "TNK1", "value": 21, "unit": "%"}, {"measurement": "%Inh", "setting": "TNK2", "value": 19, "unit": "%"}]}, {"smiles": "NCCCC(NC(=O)c1cc(Br)c(-c2ccnc3[nH]ccc23)s1)c1ccccc1.O=C(O)C(F)(F)F.O=C(O)C(F)(F)F", "note": "(stereo not shown) [GSK1287544]", "values": [{"measurement": "%Inh", "setting": "TESK1", "value": 16, "unit": "%"}, {"measurement": "%Inh", "setting": "TGFBR1", "value": 0, "unit": "%"}, {"measurement": "%Inh", "setting": "TGFBR2", "value": 0, "unit": "%"}, {"measurement": "%Inh", "setting": "TIE1", "value": 73, "unit": "%"}, {"measurement": "%Inh", "setting": "TIE2", "value": 15, "unit": "%"}, {"measurement": "%Inh", "setting": "TLK1", "value": 0, "unit": "%"}, {"measurement": "%Inh", "setting": "TLK2", "value": 0, "unit": "%"}, {"measurement": "%Inh", "setting": "TNIK", "value": 3, "unit": "%"}, {"measurement": "%Inh", "setting": "TNK1", "value": 0, "unit": "%"}, {"measurement": "%Inh", "setting": "TNK2", "value": 0, "unit": "%"}]}, {"smiles": "Cn1cc(-c2[nH]c3cc(NC(=O)[C@H](N)C4CCCCC4)cc4c3c2C=NNC4=O)cn1", "values": [{"measurement": "%Inh", "setting": "TESK1", "value": 15, "unit": "%"}, {"measurement": "%Inh", "setting": "TGFBR1", "value": 0, "unit": "%"}, {"measurement": "%Inh", "setting": "TGFBR2", "value": 66, "unit": "%"}, {"measurement": "%Inh", "setting": "TIE1", "value": 83, "unit": "%"}, {"measurement": "%Inh", "setting": "TIE2", "value": 42, "unit": "%"}, {"measurement": "%Inh", "setting": "TLK1", "value": 8, "unit": "%"}, {"measurement": "%Inh", "setting": "TLK2", "value": 1, "unit": "%"}, {"measurement": "%Inh", "setting": "TNIK", "value": 91.9, "unit": "%"}, {"measurement": "%Inh", "setting": "TNK1", "value": 68, "unit": "%"}, {"measurement": "%Inh", "setting": "TNK2", "value": 48, "unit": "%"}]}, {"smiles": "Cl.Cl.NCC(C(=O)Nc1cc(Br)c(-c2ccnc3[nH]ccc23)s1)c1ccccc1", "note": "(stereo not shown) [GSK1269851]", "values": [{"measurement": "%Inh", "setting": "TESK1", "value": 0, "unit": "%"}, {"measurement": "%Inh", "setting": "TGFBR1", "value": 0, "unit": "%"}, {"measurement": "%Inh", "setting": "TGFBR2", "value": 0, "unit": "%"}, {"measurement": "%Inh", "setting": "TIE1", "value": 51, "unit": "%"}, {"measurement": "%Inh", "setting": "TIE2", "value": 6, "unit": "%"}, {"measurement": "%Inh", "setting": "TLK1", "value": 0, "unit": "%"}, {"measurement": "%Inh", "setting": "TLK2", "value": 0, "unit": "%"}, {"measurement": "%Inh", "setting": "TNIK", "value": 11, "unit": "%"}, {"measurement": "%Inh", "setting": "TNK1", "value": 6, "unit": "%"}, {"measurement": "%Inh", "setting": "TNK2", "value": 12, "unit": "%"}]}, {"smiles": "Cl.NC(=O)c1cccc(Nc2nccc(Nc3ccc(Oc4c(Cl)cccc4Cl)c(Cl)c3)n2)c1", "note": "[GW659009]", "values": [{"measurement": "%Inh", "setting": "TESK1", "value": 0, "unit": "%"}, {"measurement": "%Inh", "setting": "TGFBR1", "value": 0, "unit": "%"}, {"measurement": "%Inh", "setting": "TGFBR2", "value": 29, "unit": "%"}, {"measurement": "%Inh", "setting": "TIE1", "value": 33, "unit": "%"}, {"measurement": "%Inh", "setting": "TIE2", "value": 0, "unit": "%"}, {"measurement": "%Inh", "setting": "TLK1", "value": 0, "unit": "%"}, {"measurement": "%Inh", "setting": "TLK2", "value": 0, "unit": "%"}, {"measurement": "%Inh", "setting": "TNIK", "value": 0, "unit": "%"}, {"measurement": "%Inh", "setting": "TNK1", "value": 36, "unit": "%"}, {"measurement": "%Inh", "setting": "TNK2", "value": 0, "unit": "%"}]}, {"smiles": "Nc1ncc(-c2ccc3nccc(-c4ccncc4)c3c2)cc1S(=O)(=O)N1CCOCC1", "note": "[GSK1627798]", "values": [{"measurement": "%Inh", "setting": "TESK1", "value": 2, "unit": "%"}, {"measurement": "%Inh", "setting": "TGFBR1", "value": 0, "unit": "%"}, {"measurement": "%Inh", "setting": "TGFBR2", "value": 5, "unit": "%"}, {"measurement": "%Inh", "setting": "TIE1", "value": 3, "unit": "%"}, {"measurement": "%Inh", "setting": "TIE2", "value": 0, "unit": "%"}, {"measurement": "%Inh", "setting": "TLK1", "value": 0, "unit": "%"}, {"measurement": "%Inh", "setting": "TLK2", "value": 0, "unit": "%"}, {"measurement": "%Inh", "setting": "TNIK", "value": 0, "unit": "%"}, {"measurement": "%Inh", "setting": "TNK1", "value": 0, "unit": "%"}, {"measurement": "%Inh", "setting": "TNK2", "value": 11, "unit": "%"}]}]}
